DRD3 antagonist = D3 dopamine receptor (human) antagonism. P35462. D3R cells, DiscoveRx beta-arrestin luminescence, antagonist mode; hits give low values. max response, negative = inhibition, %. 360,000 tested, 2.5% active; in the data active means max response below about -50%; inconclusive means no clear call, values can overlap the other calls
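Cells expressing the human receptor were seeded at 1500 cells/well, incubated overnight at 37 degrees C in 5% CO2, then exposed to library compounds with dopamine controls for 90 minutes at 37 degrees C before luminescent detection.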
LDHA block = inhibitors of human lactate dehydrogenase A | P00338 | activity change, % (values are at about 110 or 230 µM) | purified LDHA, NADH/diaphorase-resazurin fluorescence; hits give low values | 480,000 tested, 0.15% active; in the data active means activity change below about -30%; inconclusive means mostly about -25% to -30%
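Resorufin fluorescence (ex540/em590), read at 0 and 20 min after diaphorase/resazurin addition, reports the NADH left after a 5 min room-temperature reaction of 2 nM human LDH5 with 0.06 mM NADH and 0.2 mM pyruvate.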
DRD3 agonist = activates the human D3 dopamine receptor; P35462; max activation, %; D3R DiscoveRx beta-arrestin cells, luminescence, 90 min; 410,000 tested, 0.58% active; in the data active means max activation above about 30%
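Cells at 1500/well, incubated overnight, then treated with pinned compounds (dopamine as control) for 90 min at 37 degrees C. DiscoveRx reagent added for 30 - 60 minutes at room temperature; luminescence read.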
PI5P4K alpha inh = inhibitors of human PI5P4K alpha; 330,000 tested, 1.2% active; P48426; PI5P4Kalpha enzyme, ADP-Glo luminescence, 60 min; hits give low values; max response, %; active means max response of -50% or lower; inconclusive means between -30% and -50%; inactive means -30% or higher; further: value at the top dose of about 77 µM
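qHTS, 1536-well: enzyme/substrate mix, compound by pin tool, 5 microM ATP final; RT 60 min; ADP-Glo reagents 1 (45 min) then 2 (30 min); luminescence.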
PI4K2A inh = blocks human PI4K2A kinase activity; Q9BTU6; purified PI4K2A, ADP-Glo luminescence, 1 h; hits give low values; activity change, negative = inhibition, % at 76.9 µM; 420,000 tested, 0.13% active; in the data active means activity change below about -50%; inconclusive means mostly about -30% to -49%
Target sequence (Q9BTU6 whole entry, looked up): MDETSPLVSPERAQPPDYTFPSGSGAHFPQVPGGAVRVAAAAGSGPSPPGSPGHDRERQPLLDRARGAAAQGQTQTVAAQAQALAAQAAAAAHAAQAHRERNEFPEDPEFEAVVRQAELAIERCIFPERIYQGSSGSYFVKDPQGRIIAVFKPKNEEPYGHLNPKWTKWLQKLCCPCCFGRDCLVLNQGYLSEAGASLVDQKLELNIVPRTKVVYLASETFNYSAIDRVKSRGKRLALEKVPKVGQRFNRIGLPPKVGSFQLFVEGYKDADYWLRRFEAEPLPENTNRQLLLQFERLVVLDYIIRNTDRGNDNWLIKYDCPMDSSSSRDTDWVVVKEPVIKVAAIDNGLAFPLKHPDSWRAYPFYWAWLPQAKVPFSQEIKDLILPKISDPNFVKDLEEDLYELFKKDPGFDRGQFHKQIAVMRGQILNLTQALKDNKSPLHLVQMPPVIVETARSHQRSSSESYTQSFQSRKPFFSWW
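In this quantitative HTS, ADP production by PI4K2A was quantified luminescently after 1 h at ambient temperature; 100 microM adenosine served as plate-quality control.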
A number is an active result; 0 = inactive; ? = inconclusive; - = no result shown. Compounds with a hit are over-represented: about 3.3% of the library has one in this group of screens.

SMILES	DRD3 antagonist	LDHA block	DRD3 agonist	PI5P4K alpha inh	PI4K2A inh
CC(NC(=O)c1cc(=O)[nH]c2ccccc12)c1ccncc1 (stereo not given)	-	0	-	-	-
C#CC(=O)N(c1cc(OC)ccc1OC)C(C(=O)NC1CCCC1)c1cccs1 (stereo not given)	-62	0	0	0	0
Cc1cc(-c2c(C)[nH]n(-c3ccc(Cl)cc3)c2=O)n[nH]1	-59.8	0	0	0	0
O/N=C/c1c(O)c(Br)cc2oc3c(c12)CCCC3	-	0	-	-	-
CCSc1nnc(SCc2cc(=O)oc3cc(C)ccc23)s1	-	0	-	-	-
CC(C)C(NC(N)=O)C(=O)Nc1cccc(Cl)c1 (stereo not given)	-	0	-	-	-
COc1ccc(-c2cc(=O)c3cc(OC)ccc3[nH]2)cc1	0	0	0	0	?
c1ccc(OCCCN2CCCC2)cc1	?	0	0	-	0
Cc1[nH]n2c(=O)cc(-c3ccc(Cl)cc3)nc2c1-c1ccc(F)cc1	-	0	-	-	-
Cc1ccc(-c2nc(CN3CCCCC3)cc(CN3CCCCC3)c2O)cc1	-55	0	0	0	0
O=c1oc2cc(OCc3c(F)cccc3Cl)ccc2cc1-c1ccccn1	0	0	0	0	0
Cc1ccc(C(=O)c2c3ccc(N)cc3nn2CCC(N)=O)cc1	-73.2	0	0	?	0
CCCC1CCc2c(sc(NC(=O)c3cccs3)c2C(N)=O)C1 (stereo not given)	-94	0	0	-	0
COc1cc(NC(=O)OCc2ccccc2)c2ncccc2c1	0	0	34.4	0	0
CCOc1ccc(NC(=O)CNC(=O)c2ccc(OC)c(OC)c2)cc1	-54.0	0	0	0	0
CS/C(Nc1cc(Cl)ccc1Cl)=C(/C#N)C(=O)c1ccco1	0	-48	0	0	0
COc1cc2c(cc1NC(=O)CSc1ccccc1)oc1ccccc12	0	0	0	0	0
Cc1ccccc1NC(=O)c1nc(S(C)(=O)=O)ncc1Cl	-81	0	0	0	0
N#Cc1ccc(NC(=O)OC2CC3CC2[C@H]2CCCCN2C3)cc1 (stereo not given in full)	-	-	-	-	0
CC(C)(O)C#Cc1ccc(C(=O)NC(CSCc2ccccc2)C(=O)O)cc1 (stereo not given)	-	0	-	-	-
O=[N+]([O-])c1ccccc1S(=O)(=O)NCc1ccccn1	-	0	-	-	-
Cc1cc(/C=C2\SC(=S)NC2=O)c(C)n1-c1cccc(O)c1	?	0	0	-68	0
C=CCn1c(SCc2ccccc2Cl)nc2c1c(=O)n(C)c(=O)n2C	-	0	-	-	-
Cc1[nH]n(-c2ccc([N+](=O)[O-])cc2)c(=O)c1C=NCCN1CCN(C(=O)c2ccc(Br)cc2)CC1	-65.1	0	0	0	0
Cc1cc(C)cc(COc2ccc(C(N)=O)cc2)c1	-	0	-	-	-
SMILES	DRD3 antagonist	LDHA block	DRD3 agonist	PI5P4K alpha inh	PI4K2A inh
N#C/C(=C/c1ccc(N2CCOCC2)o1)c1ccc(Cl)cc1	-104.9	0	0	-	0
COc1ccc(NC(=O)COC(=O)CN2C(=O)c3ccccc3C2=O)cc1	-54.3	0	0	0	0
CNC[C@H](CC1CCCCC1)NC[C@H](CO)NCCc1cccc(C(F)(F)F)c1	-84	0	0	0	0
Cc1ccc(N(C(=O)CNC(=O)c2ccco2)C(C(=O)NC2CCCCC2)c2cccnc2)c(C)c1 (stereo not given)	0	0	0	0	0
C[C@]12CC[C@@H]3c4cc(O)c(O)cc4CC[C@H]3[C@@H]1CC[C@@H]2O	0	0	0	-61.7	0
CC(=O)Nc1cc(C(=O)CSc2nnc(C3CC3)n2C2CC2)ccc1O	0	0	0	-71.7	0
COc1cccc(-c2sc3ccc(OC)cc3c2C#CC2(O)CCCCC2)c1	0	0	0	0	0
Cc1cc(F)ccc1N1CCC(N2CCN(C(C)C)C(CCO)C2)CC1 (stereo not given)	-53.2	0	0	0	0
COc1ccc(/C=C2\CCCC3C2=NN(C(=O)c2ccco2)C3c2ccc(OC)c(OC)c2)cc1OC (stereo not given)	0	0	0	0	0
